Format in all cases: functional
For test [1], the target named is Solute carrier family 2, facilitated glucose transporter member 1 (Homo sapiens) (UniProt P11166). The test can be described thus: ST_JUDE_LEISH: Cytotoxicity at 2uM final concentration against transgenic Leishmania Mexicana promastigotes LmGLUT1 that are glucose transport deficient and complemented with the human glucose transporter GLUT1. Activity is measured by DNA content using SYBR green in vitro.

Test [2] concerns the target Hexose transporter 1 (Plasmodium falciparum) (UniProt O97467). The test can be described thus: ST_JUDE_LEISH: Cytotoxicity at 2uM final concentration against transgenic Leishmania Mexicana promastigotes LmPfHT that are glucose transport deficient and complemented with the Plasmodium falciparum hexose transporter. Activity is measured by DNA content using SYBR green in vitro.

In test [3] the target is Glucose transporter (Leishmania mexicana) (UniProt O61059). The test can be described thus: ST_JUDE_LEISH: Cytotoxicity at 2uM final concentration against transgenic Leishmania Mexicana promastigotes LmGT2 that are glucose transport deficient and complemented with the L. Mexicana glucose transporter 2. Activity is measured by DNA content using SYBR green in vitro.

Sequence of Solute carrier family 2, facilitated glucose transporter member 1 (Homo sapiens) (P11166 whole entry): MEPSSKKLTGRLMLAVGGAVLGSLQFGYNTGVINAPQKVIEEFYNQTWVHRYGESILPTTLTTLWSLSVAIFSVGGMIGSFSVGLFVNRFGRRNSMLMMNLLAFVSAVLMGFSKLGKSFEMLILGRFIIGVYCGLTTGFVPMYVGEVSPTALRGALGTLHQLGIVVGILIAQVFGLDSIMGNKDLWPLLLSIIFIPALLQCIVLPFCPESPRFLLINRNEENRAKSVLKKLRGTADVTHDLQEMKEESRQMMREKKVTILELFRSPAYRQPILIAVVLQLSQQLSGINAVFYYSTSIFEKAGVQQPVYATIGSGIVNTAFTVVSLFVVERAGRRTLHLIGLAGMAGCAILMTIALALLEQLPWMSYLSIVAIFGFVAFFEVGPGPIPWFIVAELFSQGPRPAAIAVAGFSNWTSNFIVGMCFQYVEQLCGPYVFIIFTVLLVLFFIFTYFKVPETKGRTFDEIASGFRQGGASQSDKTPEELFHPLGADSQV

As usually defined, the inhibition is the relative decrease from the control value, in per cent. In the case of `COc1ccccc1CNC(=O)c1ccc(N2CCN(c3ccncc3)CC2)cn1`, the inhibition is 7.32% in test [1], 2.84% in test [2] and 1.11% in test [3].

For `CN1CCC(NC(=O)c2cccc(Nc3cc(Nc4cccc(Br)c4)ncn3)c2)CC1`, the inhibition in test [1] turned out to be 4.2%; in test [2] it was 3.45%; in test [3], 2.65%.

Turning to `CCNc1cc(C)nc(Nc2ccc(NC(=O)C3CCCC3)cc2)n1`, the inhibition was found to be 8.61% in test [1], 6.7% in test [2] and 3.57% in test [3].

Take `CCN(CC)CCCN(Cc1ccc(-c2ccc(C(F)(F)F)cc2)cc1)C(=O)Cn1c(SCc2cccc(F)c2F)cc(=O)c2ccccc21`: the inhibition in test [1] is 2.74%; in test [2] it was 2.63%; in test [3], 2.46%.

For the molecule `Cc1ccc(-c2nc(Nc3ccncc3)c3ccccc3n2)s1`, the inhibition in test [1] was found to be 5.34%; in test [2], 3.16%; in test [3], 0.88%.

Turning to `COc1cc2/c(=N/c3ccc(Br)cc3F)nc[nH]c2cc1OCC1CCN(C)CC1`, the inhibition in test [1] is -0.8%; in test [2], 2.56%; in test [3], 0.95%.

Regarding `O=C(NC1CCN(c2ccnc3ccccc23)C1)c1ccc(OC(F)(F)F)cc1` (stereo unspecified), the figures for the inhibition in test [1], in test [2] and in test [3] were 1.75%, 1.97% and 2.7%, respectively.

For `CCCNC(=O)C1Cc2cc(OC)c(OC)cc2C2(N1)C(=O)N(Cc1cccc(OC)c1)c1ccccc12` (stereo unspecified), the inhibition in test [1] is -1.15%; in test [2], 0.36%; in test [3] it was -0.47%.

As for `CC(C)C[C@H](NC(=O)c1cc(-c2ccc(F)cc2)no1)C(=O)O.CC(C)C[C@H](NC(=O)c1conc1-c1ccc(F)cc1)C(=O)O`, the results for the inhibition in test [1], in test [2] and in test [3] were 1.19%, 2.32% and 2.96%, respectively.

`CC[C@H](C)CNC(=O)c1cncc(-c2ccc(CNCC3CNCCCO3)cc2)c1` (stereo partly specified): the values for the inhibition in test [1], in test [2] and in test [3] were -1.56%, -2.12% and -0.99%, respectively.

Take `Cc1ccc(OCCCON2C(=N)N=C(N)NC2(C)C)cc1C`: the inhibition in test [1] is 2.79%; in test [2], 2.67%; in test [3], 1.46%.

For `CCCCCCCCCCN1C(=O)C2C(CCCCNC(C)=O)NC3(C(=O)N(Cc4ccc(C(C)(C)C)cc4)c4ccccc43)C2C1=O` (stereo unspecified), the inhibition in test [1] came to 9.76%; in test [2], 9.32%; in test [3] it was 3.53%.

In the case of `NCCCNc1nc(Nc2cccc(C(N)=O)c2)c2c(=O)[nH]ccc2n1`, the inhibition is -0.41% in test [1], 1.23% in test [2] and 0.77% in test [3].

With `Oc1ccc2ccccc2c1C=NNc1nc(=Nc2ccccc2)nc(N2CCOCC2)[nH]1`, the values for the inhibition in test [1], in test [2] and in test [3] were 4.21%, 3.72% and 0.2%, respectively.

For `COc1ccc(CNC(=O)C2Cc3ccccc3CN2Cc2ccc3ccccc3c2)cc1` (stereo unspecified), the inhibition was 2.51% in test [1], 1.12% in test [2] and -0.58% in test [3].

For `CS(=O)(=O)c1ccc(Nc2ncc(-c3ccc(S(C)(=O)=O)cc3)c(OCC(F)(F)F)n2)cc1`, the inhibition in test [1] came to 4.36%; in test [2], 0.18%; in test [3], 3.17%.

`CN1CCN(Cc2cccc(-c3ccc4c(Nc5ccc(Oc6ccccc6)cc5)ccnc4c3)c2)CC1`: the inhibition in test [1] stood at 12.9%; in test [2], 17%; in test [3], 18.6%.

As to `CCCNC(=O)Nc1cc2cc(-c3cccc(CN4CCCCC4)c3)ccc2n2c(C)nnc12`, the inhibition in test [1] was determined as 0.33%; in test [2] it was 1.3%; in test [3] it was 0.91%.

Regarding `Cc1cnc(NCC2CCCCC2)nc1N[C@@H](CO)C(=O)Nc1ccccc1`, the figures for the inhibition in test [1], in test [2] and in test [3] were 1.68%, 2.03% and -0.71%, respectively.

As for `COc1cccc(Nc2nc(Nc3cccc(C#N)c3)cc(-c3ccncc3)n2)c1`, the inhibition is 3.83% in test [1], 4.95% in test [2] and 1.57% in test [3].

Consider `Nc1cc(/C=C/c2ccc([N+](=O)[O-])o2)nc2ccccc12`, for which the inhibition in test [1] was found to be 104%; in test [2] it was 104%; in test [3], 101%.

Turning to `O=C(N[C@@H](Cc1ccccc1)C(=O)NC1CCCCC1)c1ccc(O)c(-c2ccc(Cl)c(Cl)c2)c1`, the inhibition in test [1] is -0.99%; in test [2], 0.22%; in test [3], -0.73%.

On to `COc1ccccc1CNC(=O)c1nn(-c2ccc(Cl)cc2)c(=O)c2ccccc12`, for which the inhibition in test [1] worked out at 4.66%; in test [2] it was 4.83%; in test [3] it was 3.54%.

Regarding `O=C(O)C1Cc2c([nH]c3ccccc23)C(c2ccc(Cl)cc2Cl)N1` (stereo unspecified), the inhibition was found to be 3.99% in test [1], 2.22% in test [2] and 4.37% in test [3].

As for `CN1CCN(CCCN(Cc2csc(-c3ccc(CNCc4ccccc4)cc3)n2)S(=O)(=O)c2ccc(F)cc2)CC1`, the results for the inhibition in test [1], in test [2] and in test [3] were 14.9%, 17.1% and 10.1%, respectively.

Regarding `COc1cc(C)nc2ccc(NC(=O)COCC(=O)Nc3ccc4nc(C)cc(OC)c4c3)cc12`, the figures for the inhibition in test [1], in test [2] and in test [3] were 4.3%, 3.83% and 3.64%, respectively.

As for `Cc1cc2c(cc1C(F)(F)F)N(C(=O)Nc1ccc(OCCN(C)C)c(C(F)(F)F)c1)CC2`, the inhibition in test [1] was found to be 2.99%; in test [2], 2.92%; in test [3], 0.83%.

As for `CN1CCc2cc(I)c(O)cc2C1Cc1ccccc1Cl` (stereo unspecified), the inhibition amounted to 1.98% in test [1], 3.88% in test [2] and 2.59% in test [3].

On to `CC(=O)N[C@H](C(=O)Nc1ccc(-c2cccc(-c3nc4cccc(C)c4[nH]3)c2)cc1)C(C)C`, for which the inhibition in test [1] was found to be 1.35%; in test [2], 3.2%; in test [3], 2.45%.

In the case of `Cc1cnc(NCCc2ccc(F)cc2)nc1N[C@@H](CC(C)C)C(=O)Nc1ccccc1`, the inhibition in test [1] stood at 5.17%; in test [2], 4.05%; in test [3], 4.26%.

For `CC(=O)c1cccc(NC(=O)N2CCCN(CCCCCNC(=O)/C=C/c3ccc(Cl)c(Cl)c3)CC2)c1`, the inhibition was -1.7% in test [1], -0.03% in test [2] and -0.6% in test [3].

`CCOc1cc(CC)ccc1C1CCN(CCN2CCC(NC(=O)c3ccc(-c4ccc(C#N)cc4)cc3)CC2)CC1`: the inhibition in test [1] is -0.43%; in test [2], 0.77%; in test [3] it was 1.19%.

The values above are taken from ChEMBL document CHEMBL3433997, “St. Jude Leishmania screening dataset” (2016).
